# Measurements from the supplement of paper PMC6555819.
# Assays:
# Test in all cases: PBM binding z-score (relative to random genomic background probes); higher = stronger binding; sequences stand for … in GC…GCGATTGACAGCGTAGAATGAAGG
# [1] = test system: FXR:RXRa (NR concentration 270 nM, RXRa partner concentration 90 nM)
# Method in brief: (§1)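 Binding buffer was PBS pH 7.4 with 2% milk, 0.02% Triton X-100, 1 mM DTT, 0.2 mg/mL BSA and 0.4 mg/ml salmon testes DNA. In it, ligand-free nuclear receptor dimers were incubated 1 h on custom Agilent 4×180K protein-binding microarrays carrying double-stranded probes. Antibodies against each partner (one per run) detected binding, and z-scores were calculated against random background probes after regression normalization of scanned fluorescence.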
# [2] = test system: LXRa:RXRa (NR concentration 270 nM, RXRa partner concentration 90 nM)
# Method in brief: as §1
# [3] = test system: LXRa homodimer (NR concentration 270 nM)
# Method in brief: as §1
# [4] = test system: LXRb:RXRa (NR concentration 270 nM, RXRa partner concentration 90 nM)
# Method in brief: as §1
# [5] = test system: LXRb homodimer (NR concentration 270 nM)
# Method in brief: as §1
# [6] = test system: PPARa:RXRa (NR concentration 270 nM, RXRa partner concentration 90 nM)
# Method in brief: as §1
# [7] = test system: PPARg:RXRa (NR concentration 180 nM, RXRa partner concentration 90 nM)
# Method in brief: as §1
# [8] = test system: PPARg:RXRa 270nM:90nM, anti-RXR (NR concentration 270 nM, RXRa partner concentration 90 nM)
# Method in brief: as §1
# [9] = test system: PPARg:RXRa 30nM:10nM, anti-RXR (NR concentration 30 nM, RXRa partner concentration 10 nM)
# Method in brief: as §1
# [10] = test system: PPARg:RXRa 90nM:30nM, anti-RXR (NR concentration 90 nM, RXRa partner concentration 30 nM)
# Method in brief: as §1
# [11] = test system: PPARg:RXRa DBDmut IVT, anti-RXR (DBD mutation: RXRa K156A/R161A, NR concentration 270 nM, RXRa partner concentration 90 nM)
# Method in brief: as §1
# [12] = test system: PPARg:RXRa IVT, anti-PPARg (NR concentration 270 nM, RXRa partner concentration 90 nM)
# Method in brief: as §1
# [13] = test system: PPARg DBDmut:RXRa IVT, anti-PPARg (DBD mutation: PPARg1 K132A/R137A, NR concentration 270 nM, RXRa partner concentration 90 nM)
# Method in brief: as §1
# [14] = test system: PPARg DBDmut IVT, anti-PPARg (DBD mutation: PPARg1 K132A/R137A, NR concentration 270 nM)
# Method in brief: as §1
# [15] = test system: PPARg homodimer (NR concentration 180 nM)
# Method in brief: as §1
# [16] = test system: PXR:RXRa (NR concentration 270 nM, RXRa partner concentration 90 nM)
# Method in brief: as §1
# [17] = test system: PXR homodimer (NR concentration 270 nM)
# Method in brief: as §1
# [18] = test system: RARa:RXR (NR concentration 270 nM, RXRa partner concentration 90 nM)
# Method in brief: as §1
# [19] = test system: RARa homodimer (NR concentration 270 nM)
# Method in brief: as §1
# [20] = test system: RARb:RXRa (NR concentration 270 nM, RXRa partner concentration 90 nM)
# Method in brief: as §1
Sequence,PBM binding z-score [1],PBM binding z-score [2],PBM binding z-score [3],PBM binding z-score [4],PBM binding z-score [5],PBM binding z-score [6],PBM binding z-score [7],PBM binding z-score [8],PBM binding z-score [9],PBM binding z-score [10],PBM binding z-score [11],PBM binding z-score [12],PBM binding z-score [13],PBM binding z-score [14],PBM binding z-score [15],PBM binding z-score [16],PBM binding z-score [17],PBM binding z-score [18],PBM binding z-score [19],PBM binding z-score [20]
TATCCTAGGTCATGCGGGCCAGTATAGTGTCGGC,4.73,5.7,4.76,2.7,2.07,4.14,3.92,3.74,1.55,2.88,3.98,4.97,1.6,1.66,1.75,2.04,0.212,2.76,-0.133,3.9
CCGGACAGGTGAGAAGGTAACTCAGCCTCGATTA,-0.332,-0.196,-0.289,-0.26,-0.839,0.454,0.347,0.118,-0.24,-0.183,1.04,0.612,-0.39,-1.64,0.569,-0.415,-0.227,-0.262,0.0296,0.711
GCTGGTAGATCAAGGTTAAGAAAGACTAAGCTAA,0.17,0.885,-0.138,0.378,-0.528,1.12,0.134,1.18,-0.00579,1,-0.391,0.232,-0.0433,-0.0207,-0.421,0.348,-0.246,0.69,0.451,0.949
ATATGTAGGTTATCAGGTCATTCAGTTTGCGCAT,3.19,3.57,4.4,2.93,1.68,4.62,7.23,5.99,4.05,5.54,7.41,7.44,1.79,2.79,2.91,3.44,9.35,3.2,2.11,2.86
TATACACGGTCAAAGGCCAGAGTACGAATGTCGA,1.3,3.22,2.75,0.929,1.43,2.04,3.99,4.34,2.65,4.3,0.134,2.39,1.55,1.14,1.12,0.507,0.583,1.13,0.418,2.85
CGAACTATGTCATCCAGGACAGTGAATACATTGA,0.102,-0.0297,0.258,0.236,0.0323,1.01,1.11,1.06,0.663,0.773,3.74,2.94,1.29,1.1,0.502,0.317,-0.051,0.733,0.52,0.805
ACTTACGGGTCAATGAGGTTATAGCACGCGTATA,5.51,4.96,0.962,4.08,1.04,5.25,4.45,4.61,2.44,3.5,3.32,3.66,1.87,1.58,1.79,4.89,2.68,4.53,1.1,3.86
CCAGACAGGCGAGAAGGTAACTCAGCCTCGATTA,-0.951,-0.595,-0.499,-0.97,-1.31,-0.764,-0.0182,-0.949,-0.723,-0.947,-0.678,-0.816,-0.981,-2.1,-0.649,-1.02,-0.455,-0.88,-0.498,-0.619
CAAACTAGGTCAAGGTCAAAATCGGTTTGTGCCA,6.5,5.02,3.14,4.66,1.58,6.16,9.66,7.73,6.38,7.81,8.64,9.04,2.23,3.4,2.8,4.7,1.74,4.78,1.1,5.1
TCTGCTAGGTCAGTTGGTCAGCTAACGAGCTGCC,0.844,0.445,-0.44,0.299,0.673,1.29,0.575,1.83,1.27,1.66,2.77,3.08,-0.303,0.752,0.0124,0.0781,-0.754,0.864,-0.941,3.35
CGAACTAGGTCAATGACAGGACAGTGAATAGTAA,2.8,2.36,0.289,1.59,0.0362,4.34,7.1,6.02,3.52,5.51,8.25,7.96,1.69,1.41,1.62,1.12,-0.0371,1.75,0.354,3.64
CCTAGGAGGCCAATCTGGGTCACTCAAGGCTTGA,1.29,2.42,-0.439,1.35,-1.2,3.35,2.59,2.49,0.067,1.85,4.15,5.21,-0.00134,-1.3,0.591,1.97,-0.291,1.64,-0.236,1.94
AATACAGGGTCAATAGGCCAGAGTAGGTACGAAT,6.54,5.03,0.816,3.72,0.669,5.72,6.47,5.46,2.53,4.61,2.44,4.21,1.55,0.759,2.2,2.69,0.585,3.85,0.911,4.17
TACCCTAGGTCAGATCGGGCCAGTATACGCTATA,2.3,4.7,5.49,2.57,2.46,1.98,1.12,1.34,0.45,1.33,0.709,2.17,0.146,-0.236,0.849,1.37,-0.0848,1.8,0.123,3.19
ATATGTAGGTTAACGGGTCATTCAGTTTGCGCAT,2.83,3.03,1.03,3.05,0.599,5.14,7.84,6.45,4.4,6.25,8.01,7.92,2.68,1.82,2.04,3.26,3.42,3.42,1.02,2.54
